Data: the supplement of paper PMC13094657
± gives the standard deviation of the averaged measurements.

What was measured:
MDA-MB-231 [1] = assay: cell viability relative to vehicle unstimulated control (fraction); higher = more viable cells; conditions: pre-treatment time: 18 h then 24 h IFNg/TNF
MDA-MB-231 [2] = assay: kynurenine production, fold change vs DMSO IFNg/TNF control; higher = more kynurenine produced (less inhibition); conditions: pre-treatment time: 18 h then 24 h IFNg/TNF
Summary of the method: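 MDA-MB-231 cells (7 × 10^4/well, 96-well plates, seeded 24 h earlier) were pre-treated 18 h with each natural product in 0.1% DMSO, then stimulated 24 h with IFNγ (1 U/ml) and TNF (6.25 ng/ml) at 37°C. Supernatant kynurenine was read at 492 nm after trichloroacetic acid and p-dimethylaminobenzaldehyde treatment, against 0–100 μM standards. Kynurenine production is the fold change over cytokine-stimulated vehicle wells on the same plate, averaged over duplicate plates in the first screening round.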
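For cell viability relative to vehicle unstimulated control in this document: viability of the cells left after supernatant collection, read with Deep Blue dye added for 4 h, as absorbance at 570 nm minus 600 nm.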

Compound	cell viability (MDA-MB-231 [1])	kynurenine production (MDA-MB-231 [2])
COC(=O)C[C@](O)(CCCC(C)(C)O)C(=O)O[C@@H]1C(OC)=C[C@]23CCCN2CCc2cc4c(cc2[C@H]13)OCO4 [Homoharringtonine] (compound dose: 10 uM)	0.382	0.125 ± 0.08
C/C1=C\C(=O)c2c(C)coc2C/C(C)=C/CC1 [Furanodienone] (compound dose: 10 uM)	0.949 ± 0.065	0.759 ± 0.13
CCCCC/C=C\C=C\C(=O)O[C@H]1C(C)=C[C@]23C(=O)[C@@H](C=C(CO)[C@@H](O)[C@]12O)[C@H]1[C@@H](C[C@H]3C)C1(C)C [3-O-(2'E,4'ZDecadienoyl) ingenol] (compound dose: 10 uM)	1 ± 0.09	1.022 ± 0.0084
CC(CCC(OC1OC(CO)C(O)C(O)C1OC1OC(CO)C(O)C(O)C1O)C(C)(C)O)C1CCC2(C)C3CC=C4C(CCC(OC5OC(CO)C(O)C(O)C5O)C4(C)C)C3(C)C(O)CC12C (configuration not stated) [Mogroside III-E] (compound dose: 10 uM)	1.08 ± 0.013	0.996 ± 0.3
C[C@H]1O[C@@H](O[C@H]2CC[C@@]3(C)[C@@H](CC[C@]4(C)[C@@H]3C=C[C@]35OC[C@@]6(CCC(C)(C)C[C@H]63)[C@@H](O)C[C@]54C)[C@]2(C)CO)[C@H](O)[C@@H](O[C@@H]2O[C@H](CO)[C@@H](O)[C@H](O)[C@H]2O)[C@H]1O [Saikosaponin A] (compound dose: 10 uM)	1.015 ± 0.0091	0.824 ± 0.1
C[C@H](CC[C@@H](O)C(C)(C)O)[C@H]1CC[C@@]2(C)[C@@H]3CC=C4[C@@H](CC[C@H](O)C4(C)C)[C@]3(C)[C@H](O)C[C@]12C [Mogrol] (compound dose: 10 uM)	0.939 ± 0.051	0.905 ± 0.15
C[C@@H]1O[C@@H](O[C@H]2[C@H](O[C@H]3CC[C@]4(C)[C@H]5CC=C6[C@@H]7CC(C)(C)CC[C@]7(C(=O)O)CC[C@@]6(C)[C@]5(C)CC[C@H]4C3(C)C)OC[C@H](O[C@@H]3O[C@H](CO)[C@@H](O)[C@H](O)[C@H]3O)[C@@H]2O)[C@H](O)[C@H](O)[C@H]1O [Hederacolchiside A1] (compound dose: 10 uM)	0.221 ± 0.013	0.396 ± 0.15
C=C[C@]1(C)CC[C@@H](C(=C)C)C[C@H]1C(=C)C [β-Elemene] (compound dose: 10 uM)	0.939 ± 0.071	0.8 ± 0.11
C[C@@H]1CC[C@]2(C(=O)O[C@@H]3O[C@H](CO)[C@@H](O)[C@H](O)[C@H]3O)CC[C@]3(C)C(=CC[C@@H]4[C@@]5(C)CC[C@H](O[C@@H]6OC[C@H](O)[C@H](O)[C@H]6O)C(C)(C)[C@@H]5CC[C@]43C)[C@@H]2[C@]1(C)O [Ziyuglycoside I] (compound dose: 10 uM)	0.947 ± 0.068	0.804 ± 0.19
C=C1CC[C@@H]2[C@](C)(CO)[C@H](O)CC[C@@]2(C)[C@@H]1/C=C/C1=CCOC1=O [14-Deoxy-11,12-didehydroandrographolide] (compound dose: 10 uM)	0.857 ± 0.047	0.921 ± 0.095
C[C@H]1O[C@@H](O[C@H]2[C@@H](O)C[C@H](O[C@H]3[C@@H](O)C[C@H](O[C@H]4CC[C@@]5(C)[C@H](CC[C@@H]6[C@@H]5CC[C@]5(C)[C@@H](C7=CC(=O)OC7)CC[C@]65O)C4)O[C@@H]3C)O[C@@H]2C)C[C@H](O)[C@@H]1O [Digitoxin] (compound dose: 10 uM)	0.997 ± 0.019	0.967 ± 0.023
C[C@@H]1CC[C@]2(C(=O)O[C@@H]3O[C@H](CO)[C@@H](O)[C@H](O)[C@H]3O)CC[C@]3(C)C(=CC[C@@H]4[C@@]5(C)C[C@@H](O)[C@H](O)C(C)(C)[C@@H]5CC[C@]43C)[C@@H]2[C@]1(C)O [Rosamultin] (compound dose: 10 uM)	1 ± 0.077	1.09 ± 0.26
CC(C)=CCC[C@](C)(O[C@@H]1O[C@H](CO)[C@@H](O)[C@H](O)[C@H]1O)[C@H]1CC[C@]2(C)[C@@H]1[C@H](O)C[C@@H]1[C@@]3(C)CC[C@H](O)C(C)(C)[C@@H]3[C@@H](O)C[C@]12C [Ginsenoside F1] (compound dose: 10 uM)	0.982 ± 0.05	1.13 ± 0.066
COC(=O)C1=C2CCOC3=C2C2=C1C(=O)[C@@H]1C[C@H]4N(C[C@@H](CC3)[C@@]24C)C[C@H]1C [Daphnicyclidin D] (compound dose: 10 uM)	0.948 ± 0.076	0.831 ± 0.18
C=C(C)[C@H]1CC=C(C)CC1 [(r)-(+)-limonene] (compound dose: 10 uM)	0.986 ± 0.032	0.907 ± 0.04
CO[C@H]1O[C@@H]2O[C@@]3(C)CC[C@H]4[C@H](C)CC[C@@H]([C@H]1C)[C@@]24OO3 [Artemether] (compound dose: 10 uM)	1 ± 0.11	0.37 ± 0.12

Compound	cell viability (MDA-MB-231 [1])	kynurenine production (MDA-MB-231 [2])
CC1CCC(C(C)C)C(O)C1 (single isomer, unassigned; (-)) [(-)-Menthol] (compound dose: 10 uM)	0.899 ± 0.076	0.988 ± 0.27
CC1OC(OC2C(CO)OC(OCC3OC(OC(=O)C45CCC(C)(C)CC4C4=CCC6C7(C)CCC(OC8OCC(O)C(O)C8O)C(C)(CO)C7CCC6(C)C4(C)CC5)C(O)C(O)C3O)C(O)C2O)C(O)C(O)C1O (configuration not stated) [Hederacoside D] (compound dose: 10 uM)	0.923 ± 0.067	0.851 ± 0.16
C[C@]1(OC(=O)/C=C/c2ccccc2)C[C@@H](O)[C@]2(O)C=CO[C@@H](O[C@@H]3O[C@H](CO)[C@@H](O)[C@H](O)[C@H]3O)[C@@H]21 [Harpagoside] (compound dose: 10 uM)	0.987 ± 0.013	0.91 ± 0.17
CC1(C)[C@@H](O[C@H]2O[C@H](C(=O)O)[C@@H](O)[C@H](O)[C@H]2O[C@@H]2O[C@H](C(=O)O)[C@@H](O)[C@H](O)[C@H]2O)CC[C@]2(C)[C@H]3C(=O)C=C4[C@@H]5C[C@@](C)(C(=O)O)CC[C@]5(C)CC[C@@]4(C)[C@]3(C)CC[C@@H]12 [Dipotassium glycyrrhizinate] (compound dose: 10 uM)	0.924 ± 0.031	0.808 ± 0.21
CC(C)=CCC[C@](C)(O[C@@H]1O[C@H](CO[C@@H]2OC[C@H](O)[C@H](O)[C@H]2O)[C@@H](O)[C@H](O)[C@H]1O)[C@H]1CC[C@]2(C)[C@@H]1[C@H](O)C[C@@H]1[C@@]3(C)CC[C@H](O[C@@H]4O[C@H](CO)[C@@H](O)[C@H](O)[C@H]4O[C@@H]4O[C@H](CO)[C@@H](O)[C@H](O)[C@H]4O)C(C)(C)[C@@H]3CC[C@]12C [Ginsenoside Rb2] (compound dose: 10 uM)	0.968 ± 0.04	0.88 ± 0.14
CC(C)(O)[C@@H]1CC[C@](C)([C@H]2[C@@H](O)C[C@@]3(C)[C@@H]4C[C@H](O)[C@H]5C(C)(C)[C@@H](O[C@@H]6OC[C@@H](O)[C@H](O)[C@H]6O[C@@H]6O[C@H](CO)[C@@H](O)[C@H](O)[C@H]6O)CC[C@@]56C[C@@]46CC[C@]23C)O1 [Astragaloside III] (compound dose: 10 uM)	1.03 ± 0.069	0.822 ± 0.018
CC(C)c1cccc(=O)c(O)c1 [Hinokitiol] (compound dose: 10 uM)	0.9746 ± 0.0011	0.423 ± 0.025
CC(=O)OCC1=CO[C@@H](OC(=O)CC(C)C)[C@H]2C1=C[C@H](OC(=O)CC(C)C)[C@]21CO1 [Valepotriate] (compound dose: 10 uM)	0.185 ± 0.028	0.321 ± 0.04
CC(C)(O[C@@H]1O[C@H](CO)[C@@H](O)[C@H](O)[C@H]1O)[C@@H]1CC[C@](C)([C@H]2[C@@H](O)C[C@@]3(C)[C@@H]4C[C@H](O)[C@H]5C(C)(C)[C@@H](O[C@@H]6OC[C@@H](O)[C@H](O)[C@H]6O)CC[C@@]56C[C@@]46CC[C@]23C)O1 [Isoastragaloside IV] (compound dose: 10 uM)	0.924 ± 0.083	1.23 ± 0.33
C[C@@H]1O[C@@H](OC[C@H]2O[C@@H](Oc3c(-c4ccc(O)c(O)c4)oc4cc(O)cc(O)c4c3=O)[C@H](O)[C@@H](O)[C@@H]2O)[C@H](O)[C@H](O)[C@H]1O [Rutin] (compound dose: 10 uM)	0.867	0.755 ± 0.058
C[C@@H]1O[C@@H](O[C@H]2[C@H](Oc3cc(O)c4c(c3)O[C@H](c3ccc(O)cc3)CC4=O)O[C@H](CO)[C@@H](O)[C@@H]2O)[C@H](O)[C@H](O)[C@H]1O [Naringin] (compound dose: 10 uM)	1.02 ± 0.015	1.15 ± 0.036
C[C@H](CC[C@@H](O[C@@H]1O[C@H](CO[C@@H]2O[C@H](CO)[C@@H](O)[C@H](O)[C@H]2O)[C@@H](O)[C@H](O)[C@H]1O[C@@H]1O[C@H](CO)[C@@H](O)[C@H](O)[C@H]1O)C(C)(C)O)[C@H]1CC[C@@]2(C)[C@@H]3CC=C4[C@@H](CC[C@H](O[C@@H]5O[C@H](CO)[C@@H](O)[C@H](O)[C@H]5O)C4(C)C)[C@]3(C)[C@H](O)C[C@]12C [Siamenoside I] (compound dose: 10 uM)	1.14 ± 0.34	1.1 ± 0.063
C[C@@H]1CC[C@]2(C(=O)O)CC[C@]3(C)C(=CCC4[C@@]5(C)CC[C@H](O[C@@H]6OC[C@H](O)[C@H](O)[C@H]6O)C(C)(C)C5CC[C@]43C)[C@@H]2[C@]1(C)O (some centres not stated) [Ziyuglycoside II] (compound dose: 10 uM)	0.934 ± 0.014	0.646 ± 0.0077
CC(C)c1ccc2c(c1)CC[C@H]1[C@](C)(C(=O)O)CCC[C@]21C [Dehydroabietic acid] (compound dose: 10 uM)	1.008 ± 0.0086	0.713 ± 0.23
CC(=O)O[C@H]1C(=O)[C@@]2(C)[C@H]([C@H](OC(=O)c3ccccc3)[C@]3(O)C[C@H](OC(=O)[C@H](O)[C@@H](NC(=O)c4ccccc4)c4ccccc4)C(C)=C1C3(C)C)[C@]1(OC(C)=O)CO[C@@H]1C[C@@H]2O [7-epi-Taxol] (compound dose: 10 uM)	0.791 ± 0.032	0.3 ± 0.026
